The values below come from PubChem BioAssay.

Calls of active or inactive are those of the source.

The target of one experiment is Albumin (Bos taurus) (UniProt P02769). Nature of the experiment: compounds binding labelled BSA control protein – biochemical, small-molecule microarray, Alexa647 label, 635/667 nm fluorescence, artefact control for SMM control protein annotation, profiling panel (AID 1118).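 Also: score merges 667 nm emission intensity and signal-to-noise per printed compound spot.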 The following applies: BSA-A647 binding, fluorescence 635 nm, higher = more signal.
Sequence of Albumin (Bos taurus) (P02769 whole entry, looked up): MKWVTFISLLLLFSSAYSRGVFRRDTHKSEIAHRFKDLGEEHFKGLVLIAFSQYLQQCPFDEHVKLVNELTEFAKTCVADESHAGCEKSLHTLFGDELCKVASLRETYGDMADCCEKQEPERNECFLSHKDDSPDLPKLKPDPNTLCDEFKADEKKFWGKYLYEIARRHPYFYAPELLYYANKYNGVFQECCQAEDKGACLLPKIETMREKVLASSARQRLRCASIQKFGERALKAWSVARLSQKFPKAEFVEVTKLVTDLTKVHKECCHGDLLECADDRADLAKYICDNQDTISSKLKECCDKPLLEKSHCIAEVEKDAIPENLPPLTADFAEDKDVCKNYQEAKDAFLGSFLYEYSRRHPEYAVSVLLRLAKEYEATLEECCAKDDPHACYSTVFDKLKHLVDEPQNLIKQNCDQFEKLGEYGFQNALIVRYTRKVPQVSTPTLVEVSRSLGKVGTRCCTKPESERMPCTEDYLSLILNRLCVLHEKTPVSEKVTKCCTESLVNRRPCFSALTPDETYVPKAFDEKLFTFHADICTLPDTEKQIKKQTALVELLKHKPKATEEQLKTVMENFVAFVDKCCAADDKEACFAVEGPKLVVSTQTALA
A short description of experiment [1]: probe aXIP binding to arrayed compounds – biochemical, NeuroSMM set, 635/667 nm fluorescence, primary screen (AID 1119).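 Also: probe is the protein aXip251-270 applied at 1 µg/mL to compound-printed slides; binding of probe to printed compounds measured as 667 nm fluorescence plus signal to noise.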 The following applies: small-molecule microarray, higher = more signal, called active from +8 up or from −8 down.
Experiment [2] is described as follows: probe aNOTCH3 binding on compound microarray – biochemical, small-molecule microarray, 635/667 nm fluorescence, primary screen (AID 1120).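 Also: probe is a biotin-tagged antibody raised against NOTCH3 rather than NOTCH3 protein; score merges spot fluorescence near 667 nm with spot signal to noise.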 The following applies: higher = more signal.
A short description of experiment [3]: probe aNOTCH2 binding on compound microarray – biochemical, small-molecule microarray, 635/667 nm fluorescence, primary screen (AID 1121).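 Also: score merges feature fluorescence read at 667 nm with its signal to noise.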 The following applies: higher = more signal.
The target in experiment [4] is Carbonic anhydrase 2 (Homo sapiens) (UniProt P00918). Nature of the experiment: compounds binding carbonic anhydrase 2 – biochemical, small-molecule microarray, Alexa647-labelled CAII, profiling panel (AID 1122). The following applies: CAII-A647 binding fluorescence, higher = more signal.
Experiment [5] can be described thus: COS7 lysate on small-molecule microarray, probe aHis, 635 nm (AID 1123).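 Also: z-score combines 667nm fluorescence intensity with signal-to-noise per printed compound spot.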 The following applies: COS7 cell lysate, fluorescence, higher = more signal.
A short description of experiment [6]: probe aLAP1 signal on lysate-treated microarray – cell lysate, small-molecule microarray, COS7 lysate, primary screen (AID 1124).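 Also: lysate comes from COS7 cells expressing LAP1 and is applied at 0.3 µg/mL; score merges spot fluorescence near 667 nm with signal-to-noise over triplicate slides.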 The following applies: probe aLAP1, fluorescence, higher = more signal.
The subject of another experiment is Sam68 (KHDRBS1). Nature of the experiment: compounds binding KHDRBS1 protein – biochemical, small-molecule microarray, 635 nm fluorescence, primary screen (AID 1125).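 Also: score merges 667 nm channel intensity with signal to noise over triplicate slides.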 The following applies: higher = more signal.
In experiment [7] the test system is Chordin-like protein 2 (CHRDL2). Nature of the experiment: compounds binding chordin-like 2 – biochemical, small-molecule microarray, 635 nm fluorescence, primary screen (AID 1126).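 Also: printed compound slides probed with Chrdl2 protein at 4 µg/mL for 1 h at 4 C; score merges 667 nm emission intensity with signal to noise over three replicate slides.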 The following applies: fluorescence 635 nm, higher = more signal.
Experiment [8] has as its target Concanavalin-A (Canavalia ensiformis) (UniProt P02866). Briefly: compounds binding concanavalin A lectin – biochemical, small-molecule microarray, Alexa647 label, 635 nm, artefact control for SMM control protein annotation, primary screen (AID 1127).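 Also: z combines 667 nm emission intensity with signal-to-noise across three replicate slides.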 The following applies: ConA-A647 binding fluorescence, higher = more signal.

Sequence of Concanavalin-A (Canavalia ensiformis) (P02866 whole entry, looked up): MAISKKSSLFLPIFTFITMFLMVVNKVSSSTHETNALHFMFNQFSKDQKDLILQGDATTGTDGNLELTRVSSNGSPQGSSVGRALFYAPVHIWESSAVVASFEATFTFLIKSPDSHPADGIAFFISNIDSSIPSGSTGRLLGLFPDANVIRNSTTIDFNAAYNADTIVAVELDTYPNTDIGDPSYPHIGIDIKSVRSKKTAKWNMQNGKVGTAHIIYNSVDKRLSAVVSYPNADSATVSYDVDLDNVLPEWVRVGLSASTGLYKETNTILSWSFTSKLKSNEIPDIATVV

With `CO[C@H]1O[C@H](CO)[C@@H](OC(=O)CCc2ccccc2)[C@@H]2OC(=O)[C@@H](Cc3ccccc3)C/C=C/C[C@H](Cc3ccccc3)C(=O)O[C@@H]12`, the composite z-score in the experiment with Albumin (Bos taurus) is 0.0544; in experiment [2] it was -0.0014; in [3], -0.0861; in experiment [4], 0.116; in experiment [5], 0.88; in experiment [6], 0.338. Moreover, the composite z-score is 1.13 in the experiment on Sam68 (KHDRBS1), 0.0642 in experiment [7] and 0.6 in experiment [8]. Further, in experiment [1], the composite Z-score was -0.0061 (inactive).

`O=C1OCCC/C=C\[C@H]2OC34C=CCN(c5ccc6ccccc6c5)C(=O)[C@H]3N(CCO)C(=O)[C@@H]4C12` (stereo not given in full): the composite z-score in the experiment with Albumin (Bos taurus) is -1.75; in experiment [2], -0.355; in experiment [3], -0.213; in experiment [4], 0.959; in experiment [5], -0.237; in experiment [6], 1.48. In addition, the composite z-score is -0.359 in the experiment with Sam68 (KHDRBS1), -2.13 in experiment [7] and -1.39 in [8]. Also, the composite Z-score in experiment [1] is 0.278 (inactive).

`NC(=O)[C@H]1[C@@H]2C(=O)O[C@@H](c3ccccc3)[C@@H](c3ccccc3)N2[C@@H](c2ccc(OCCO)cc2)[C@]12C(=O)Nc1ccc(C#CCCO)cc12`: the composite z-score in the experiment with Albumin (Bos taurus) was found to be 0.586; in experiment [2] it was 0.0203; in experiment [3], 0.0252; in [4], 0.537; in experiment [5], 1.26; in experiment [6] it was 0.204. For the same compound, the composite z-score with Sam68 (KHDRBS1) turned out to be 1.16; in experiment [7] it was 0.0273; in experiment [8] it was 1.07. Also, the composite Z-score in [1] was 0.988 (inactive).

On to `OCCCC1=CC(c2ccc(CN3CCCC3)cc2)N(Cc2cc3c(cc2Br)OCO3)CC1` (stereo not given), for which the composite z-score is -0.715 in the experiment with Albumin (Bos taurus); 0.0833 in [2]; -0.0467 in experiment [3]; 0.0435 in experiment [4]; -0.437 in [5]; 0.597 in [6]. The composite z-score was -0.063 in the experiment on Sam68 (KHDRBS1), 0.901 in experiment [7] and 0.22 in experiment [8]. Also, in [1], the composite Z-score was -0.888 (inactive).

`CC(C)[Si](C#C[Si](C(C)C)(C(C)C)C(C)C)(O[C@H](c1ccccc1)c1cn(Cc2ccccc2)nn1)C(C)C`: the composite z-score is -0.0062 in the experiment with Albumin (Bos taurus); 0.143 in experiment [2]; -0.146 in [3]; 0.237 in [4]; -0.366 in [5]; -0.0307 in experiment [6]. In addition, the composite z-score in the experiment with Sam68 (KHDRBS1) turned out to be 1.02; in experiment [7] it was 0.511; in [8], 0.135. Also, in experiment [1], the composite Z-score is -0.058 (inactive).

For `CCCC=C(CCC)[C@@H](NS(=O)(=O)CC12CCC(CC1=O)C2(C)C)c1ccc(C(=O)OC)cc1` (stereo not given in full), the composite z-score is 0.0225 with Albumin (Bos taurus); 0.344 in experiment [2]; 0.0727 in experiment [3]; -0.0343 in experiment [4]; 2.12 in [5]; 0.154 in experiment [6]. In addition, the results for the composite z-score (with Sam68 (KHDRBS1); in experiment [7]; in experiment [8]) were 0.96, -0.14 and 0.438, respectively. Also, in experiment [1], the composite Z-score is 0.234 (inactive).

As for `CCOC(=O)C1=CC[C@@H](c2ccccc2)N(S(=O)(=O)c2ccc(C)cc2)[C@H]1c1ccccc1`, the composite z-score in the experiment with Albumin (Bos taurus) is 0.831; in [2] it was 0.107; in experiment [3] it was -0.0806; in experiment [4], 0.453; in experiment [5] it was 0.69; in experiment [6], -0.561. Further, the composite z-score in the experiment with Sam68 (KHDRBS1) was 0.749; in [7] it was -0.221; in [8] it was 1.07. The composite Z-score in [1] is -0.563 (inactive).

As to `CCC#CCN(Cc1ccccc1Br)[C@H](/C=C/C1CC1)[C@@H](O)Cc1ccccc1`, the composite z-score in the experiment with Albumin (Bos taurus) is 0.0902; in experiment [2], -0.262; in experiment [3], -0.176; in [4] it was -0.458; in experiment [5] it was -0.408; in experiment [6] it was -0.477. For the same compound, the composite z-score was -0.549 in the experiment with Sam68 (KHDRBS1), -0.784 in experiment [7] and -0.138 in [8]. In experiment [1], the composite Z-score is -0.457 (inactive).

Consider `COc1cc(NN2C(C(O)c3ccco3)C=CC3C(=O)N(C)C(=O)C32)cc(OC)c1OC` (stereo not given), for which the composite z-score with Albumin (Bos taurus) was 0.593; in experiment [2], 0.313; in [3], 0.267; in [4] it was 0.738; in [5], 0.815; in experiment [6] it was -0.0901. The composite z-score in the experiment with Sam68 (KHDRBS1) stood at 0.633; in experiment [7] it was 0.861; in experiment [8] it was 0.215. The composite Z-score in [1] was 0.319 (inactive).

On to `COC(=O)C(CC#Cc1ccc2c(c1)[C@]1(C(=O)N2)[C@H](c2ccc(O)cc2)N2[C@H](c3ccccc3)[C@H](c3ccccc3)OC(=O)[C@H]2[C@@H]1C(=O)NC[C@H](O)c1ccccc1)C(=O)OC`, for which the composite z-score in the experiment with Albumin (Bos taurus) was 0.0841; in experiment [2] it was 0.0948; in experiment [3], -0.0956; in experiment [4], 0.553; in experiment [5], 1.22; in experiment [6], 1.2. In addition, the composite z-score came to 1.24 with Sam68 (KHDRBS1), 0.294 in experiment [7] and 0.517 in experiment [8]. The composite Z-score in [1] is 0.564 (inactive).

As for `CC1CC/C=C\[C@H]2OC34C=CCN(Cc5ccccc5)C(=O)[C@H]3N(C(CO)C(C)C)C(=O)[C@@H]4C2C(=O)O1` (stereo not given in full), the composite z-score with Albumin (Bos taurus) is -1.39; in [2] it was 0.0666; in experiment [3], -0.0418; in [4], 0.821; in experiment [5], 0.152; in [6], 0.219. Further, the composite z-score is -0.271 with Sam68 (KHDRBS1), -0.398 in experiment [7] and -0.355 in [8]. Moreover, the composite Z-score in experiment [1] was -0.263 (inactive).

As to `O=C1CS(=O)(=O)C(c2cccc([N+](=O)[O-])c2)N1c1ccccc1` (stereo not given), the composite z-score with Albumin (Bos taurus) came out at 0.501; in experiment [2] it was 0.482; in [3] it was 0.48; in [4], 0.787; in experiment [5], 0.904; in experiment [6] it was 0.85. Also, the composite z-score with Sam68 (KHDRBS1) is 0.329; in experiment [7], 0.527; in [8], 0.353. Also, in experiment [1], the composite Z-score was 1.11 (inactive).

Turning to `O=C1[C@H]2C=C(I)[C@H](C[C@@H]2OCCOCCO)[C@@]12CO2`, the composite z-score is -0.35 with Albumin (Bos taurus); -0.0299 in [2]; -0.173 in experiment [3]; -0.0167 in [4]; -0.477 in experiment [5]; 0.072 in experiment [6]. Further, the results for the composite z-score (in the experiment with Sam68 (KHDRBS1); in experiment [7]; in [8]) were 0.807, 0.466 and 0.2, respectively. Besides, the composite Z-score in experiment [1] was -0.175 (inactive).

For the compound `CS(=O)(=O)CCOC(=O)C1=CC(CCCO)=CC(c2ccc(CN3CCCC3)cc2)N(Cc2sc3ccccc3c2Cl)C=C1C(=O)OCCS(C)(=O)=O` (stereo not given), the composite z-score with Albumin (Bos taurus) was 1; in [2], 0.439; in experiment [3], 0.251; in experiment [4] it was 0.823; in experiment [5] it was 2.21; in [6], 1.12. For the same compound, the composite z-score in the experiment with Sam68 (KHDRBS1) was 1.3; in [7], 1.03; in experiment [8], 1.19. Moreover, the composite Z-score in [1] was 1.14 (inactive).

With `COc1ccc([C@H]2OC[C@@H]3C[C@H](Cc4ccccc4)C(=O)N32)cc1`, the composite z-score was -0.0141 with Albumin (Bos taurus); 0.03 in experiment [2]; -0.101 in experiment [3]; -0.0065 in [4]; 0.0949 in experiment [5]; -0.0729 in experiment [6]. Besides, the composite z-score in the experiment with Sam68 (KHDRBS1) turned out to be 0.0535; in [7], 0.0962; in experiment [8] it was 0.512. For the same compound, the composite Z-score in experiment [1] was -0.397 (inactive).

As for `COc1ccc(C#Cc2ccc3c(c2)[C@]2(C(=O)N3)[C@H](c3ccc(OCCO)cc3)N3[C@H](c4ccccc4)[C@H](c4ccccc4)OC(=O)[C@H]3[C@@H]2C(=O)NC[C@H](O)c2ccccc2)cc1`, the composite z-score in the experiment with Albumin (Bos taurus) is 0.615; in experiment [2], 0.779; in experiment [3], -0.0531; in [4], 0.496; in [5], 1.71; in experiment [6], 0.117. Further, the composite z-score in the experiment on Sam68 (KHDRBS1) is 1.3; in experiment [7] it was 0.152; in [8], 1.02. Moreover, the composite Z-score in experiment [1] is -0.128 (inactive).

Turning to `C=CCNC(=O)[C@@H]1[C@H]2C(=O)O[C@H](c3ccccc3)[C@H](c3ccccc3)N2[C@H](c2ccccc2OCCO)[C@@]12C(=O)Nc1ccc(C#CCCO)cc12`, the composite z-score with Albumin (Bos taurus) is -0.162; in experiment [2], -0.0302; in experiment [3] it was -0.147; in experiment [4], 0.675; in [5] it was 0.71; in [6] it was 0.452. The composite z-score was 0.826 in the experiment with Sam68 (KHDRBS1), 1.13 in experiment [7] and 1.15 in [8]. Moreover, in experiment [1], the composite Z-score is -0.433 (inactive).
